From PubChem
Luc counter = Counterscreen for Luciferase (Kinase-Glo TM) Inhibition; Luciferin 4-monooxygenase (Photuris pensylvanica), Q27757; Kinase-Glo luciferase, ATP luminescence, 8 min; Potency, µM (highest dose often 38.3 µM), usual class: inhibitors; 200,000 compounds, 0.28% hits; note: nearly all actives have a fitted effect of over 60% in size
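Luminescence was the read-out, taken after 8-minute incubation at ambient temperature. Luciferase turned over luciferin with 10 uM ATP in imidazole pH 7.2 buffer containing KCl, MgCl2, Tween 20 and BSA.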
SMN2 splice enh = qHTS Assay for Enhancers of SMN2 Splice Variant Expression; HEK293 SMN2-luciferase splicing reporter, luminescence, 30-36 h; Potency, µM (top dose mostly 46.1 µM), actives largely listed as activators; 210,000 compounds, 2.8% hits; AID 1458, 2008; note: nearly all actives have a fitted effect of over 55% in size
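HEK293 cells carry an SMN2 minigene-luciferase reporter in which exon 7 inclusion puts luciferase in frame. Cells were seeded at 2000 cells/well, attached for 10-12 hours, then exposed to compounds for 30-36 hours at 37C before ONE-Glo luminescence.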
ELG1 genotox = qHTS screen for small molecules that induce genotoxicity in human embryonic kidney (HEK293T) cells expressing luciferase-tagged ELG1. HEK293T ELG1-luciferase reporter, luminescence, 16 h. Potency, µM (series often up to 46 µM), actives largely listed as activators. 330,000 compounds, 1.3% hits. AID 504466, 2011; note: nearly all actives have a fitted effect of over 60% in size
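DMSO vehicle served as control against compound-treated ELG1-luciferase HEK293T cells; exposure lasted 16 hr at 37 °C and 5% CO2, followed by ONE-Glo luminescence detection after 30 min.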
Rab9 promoter act = qHTS Assay for Rab9 Promoter Activators; AID 485297, 2010; Potency, µM (titrated, usually from 9.22 µM), usual class: activators; Huh7 Rab9 promoter-luciferase reporter, luminescence, 24 h; 320,000 compounds, 2.8% hits; note: nearly all actives have a fitted effect of over 60% in size
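Cells were plated at 1500 per well in reduced-serum medium with 10% FBS and left 2 h. Compound in DMSO was then added for 24 h at 37 °C. Reporter signal was read by luminescence after 10 min with luciferase detection reagent.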
FLuc modulator = qHTS profiling assay for firefly luciferase inhibitor/activator using purifed enzyme and Km concentrations of substrates (counterscreen for miR-21 project); 360,000 compounds, 6.9% hits; Luciferin 4-monooxygenase (Photinus pyralis), P08659; purified FLuc, Km substrates, luminescence inhibition; Potency, µM (doses to about 57.5 µM), most hits filed as inhibitors; note: nearly all actives have a fitted effect of over 55% in size
Target sequence (P08659 whole entry, looked up): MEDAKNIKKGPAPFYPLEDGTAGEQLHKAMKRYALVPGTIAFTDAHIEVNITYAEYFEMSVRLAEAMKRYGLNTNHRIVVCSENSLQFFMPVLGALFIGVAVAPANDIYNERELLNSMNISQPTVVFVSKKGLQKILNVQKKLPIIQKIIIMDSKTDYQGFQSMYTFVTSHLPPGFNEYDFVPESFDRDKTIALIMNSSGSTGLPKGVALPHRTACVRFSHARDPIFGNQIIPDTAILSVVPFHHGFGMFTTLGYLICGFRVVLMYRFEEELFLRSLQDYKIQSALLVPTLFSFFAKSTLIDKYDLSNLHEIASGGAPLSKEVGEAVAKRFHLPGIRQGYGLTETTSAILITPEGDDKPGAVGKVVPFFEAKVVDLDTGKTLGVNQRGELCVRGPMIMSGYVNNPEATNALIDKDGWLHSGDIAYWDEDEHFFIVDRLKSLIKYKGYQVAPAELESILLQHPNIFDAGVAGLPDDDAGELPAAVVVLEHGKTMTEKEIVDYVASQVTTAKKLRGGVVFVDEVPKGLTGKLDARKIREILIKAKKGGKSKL
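Purified P. pyralis luciferase (10nM final) with 10uM D-luciferin and 10uM ATP (Km levels) in 50mM Tris acetate pH 7.5, 10mM Mg acetate, 0.01% Tween-20, 0.05% BSA; qHTS 6-point titration, ~60 µM downward; luminescence read.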
NPC1 prom act = qHTS Assay for NPC1 Promoter Activators. 320,000 compounds, 2.4% hits. Huh7 NPC1 promoter luciferase reporter, 24 h. Potency, µM (top dose mostly 9.22 µM), usual class: activators; note: nearly all actives have a fitted effect of over 60% in size
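Huh7 cells stably carrying NPC1 promoter–luciferase, plated in Opti-MEM with 10% FBS for 2 h, were exposed to compound in DMSO for 24 h at 37 °C; luciferase reagent was added for 10 min and luminescence read.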
Numbers stand for hits; – = inactive; ? = inconclusive; · = no result given; ! = not confirmed by another sample; [ ] = remark or other dose. Sampled rows, rich in hits. Any-hit rate of the full collection: about 7.3%. Calls come from the whole dose curve; as a rule, active = well fitted curve in the direction sought with a large enough effect; inconclusive = small, poorly fitted or top-dose-only effect, or another doubt; inactive = no such curve, though single readings can be large; an effect the other way counts as inactive or inconclusive.

SMILES	Luc counter	SMN2 splice enh	ELG1 genotox	Rab9 promoter act	FLuc modulator	NPC1 prom act
Clc1ccc(-c2csc(NNC3=NCCCCC3)n2)cc1	–	–	–	–	?	–
CC(=O)c1cccc(NC(=O)[C@H](Cc2ccccc2)N2Cc3ccccc3C2=O)c1	·	–	·	·	–	·
CCCc1cc(C(=O)Nc2cc(C)ccc2O)no1	·	·	15µM	–	2.7µM	–
CC(=O)NC(C)c1ccc(C(=O)CSc2nnc(C3CC3)n2C2CC2)cc1 (centres undefined)	·	·	–	–	·	–
CCCn1c(CNC(=O)c2cccs2)nc2ccccc21	–	–	–	–	–	–
Clc1ccc(-c2cnn3c(-c4ccncc4)ccnc23)cc1	–	3.2µM	–	0.35µM	0.95µM	0.5µM
Cc1ccc(CNC(=O)c2ccc(Cn3c(SCc4ccccc4F)nc4cccnc43)cc2)cc1	·	·	·	·	6.75µM	·
CC(C)=C(NC(=O)c1ccccc1)C(=O)N/N=C/c1ccc(O)cc1	–	–	–	–	17µM	–
CCOc1cc(CNc2ccc(S(N)(=O)=O)cc2)cc(Cl)c1OC	–	–	–	–	–	–
CCN(CC)C(=O)C1=C(C)Nc2nc3ccccc3n2C1c1ccc(Br)cc1 (centres undefined)	·	–	·	·	–	·
CC1CCN(S(=O)(=O)c2ccc3c(c2)N(CC(=O)NCCc2ccc(Cl)cc2)C(=O)CO3)CC1	·	–	·	·	–	·
CCOc1ccc(C(=O)c2cn(CC(=O)Nc3ccc(C)c(C)c3)c3ccc(OCC)cc3c2=O)cc1	·	–	·	·	–	·
CS(=O)(=O)Cc1ccc(C(=O)Nc2cccc(-c3nc4ccccc4[nH]3)c2)cc1	·	·	–	–	13µM	–
COC(=O)Cc1c(C)c2ccc(OC(=O)c3ccccc3)cc2oc1=O	–	–	–	–	15µM	–
O=c1sc2ccccc2n1COc1ccc(Cl)cc1	–	–	?	?	19µM	–
Nc1nc(-c2ccccc2)cn1/N=C/c1ccccc1	·	·	?	–	15µM	–
Cc1csc(C(C#N)C(=O)c2cc3ccccc3o2)n1 (centres undefined)	–	11µM	?	2.8µM	1.3µM	2.8µM
Cc1ccc(C)c(Nc2nc(N)c3ccccc3n2)c1	–	14µM	?	2.5µM	4.8µM	2.5µM
CCN(CC)c1nn2c(=O)c(C(=O)NCc3cccc(C)c3)cnc2s1	·	·	·	·	–	·
Fc1ccc(Nc2nc(-c3cccnc3)nc3ccccc23)cc1	–	–	·	·	·	·
NC(N)=Nc1nc(C2COc3ccccc3O2)cs1 (centres undefined)	–	4.5µM	?	1.3µM	3.4µM	1.6µM
CC(C)c1cc(C(=O)NC(C)c2ccccc2)no1 (centres undefined)	·	–	·	·	–	·
CN(C)CCN(C(=O)c1ccco1)c1nc2c(F)cc(F)cc2s1	·	·	·	·	–	·
Cc1ccccc1-c1nnc(SCC(=O)Nc2ccc3c(c2)OCCO3)n1N	–	–	–	–	–	–
Cc1ccccc1CSc1nnc2[nH]c(=O)cc(C)n12	·	·	·	·	–	·
SMILES	Luc counter	SMN2 splice enh	ELG1 genotox	Rab9 promoter act	FLuc modulator	NPC1 prom act
O=C(NC(=S)/C(=C1\CCCCCN1)[N+](=O)[O-])c1ccccc1	·	·	0.231µM	·	·	·
O=C(Nc1cccc([N+](=O)[O-])c1)C(=O)N1CCCCC1	–	18µM	?	1.3µM	?	?
Cc1ccc2c(=O)cc(C(=O)Nc3ccc(S(=O)(=O)N(C)Cc4ccccc4)cc3)oc2c1C	·	–	·	·	–	·
CC(C)C1O[C@H](/C=C\c2ccccc2)OCC1(C)C (some centres undefined)	–[7.66 µM]	–[9.22 µM]	·	·	·	·
O=C(CSc1ccc(-c2nc3ccccc3[nH]2)cn1)Nc1ccc2c(c1)OCCO2	–	–	–	?	?	–
C/C=C/c1ccc(OCC(=O)O)c(OC)c1	·	·	–	–	–	–
O=C(c1ccc2c(=O)n3c(nc2c1)CCCCC3)N1CCCCC1	·	·	–	–	–	–
COc1cccc(/C=N/Nc2nc(-c3cccnc3)nc3ccccc23)c1	·	·	–	–	1.5µM	–
O=C(Nc1cccc(Cl)c1)Nc1ccc(Cl)cn1	–	–	–	–	–	–
O=C(Nc1ccc(N=Nc2ccccc2)cc1)c1ccccc1Cl	–	11µM	?	2.5µM	3.8µM	1.8µM
CNS(=O)(=O)c1cc(-c2nn3c(C)nnc3c3ccccc23)ccc1C	·	·	·	·	–	·
CCC(=O)Nc1ccc(-c2nnc(-c3ccccc3)o2)cc1	·	·	?	0.32µM	0.95µM	0.32µM
CCOc1ccc(N(CC(=O)Nc2cc(C)cc(C)c2)S(C)(=O)=O)cc1	·	·	–	–	?	?
O=C(COC(=O)c1nc(Cl)ccc1Cl)c1ccc(Cl)s1	–	–	–	–	?	–
Cc1ccc(Nc2nc(N)nc(CSC(=S)N3CCOCC3)n2)cc1	–	?	?	?	15µM	2.8µM
O=C(N/N=C/c1ccc2cccnc2c1)c1ccco1	·	·	2.1µM	0.89µM	6µM	1.4µM
CCOC(=O)c1c(C)[nH]c(C(=O)NNC(=O)c2ccccc2)c1C	–	11µM	?	1.8µM	6.7µM	0.56µM
Cc1ccc(-n2nc3cc(C)c(N)cc3n2)cc1	–	1.4µM	?	1.1µM	0.27µM	4µM
CC(C)CN(C(=O)c1ccc(=O)n(C)n1)c1nc2ccccc2s1	–	20µM	–	–	–	–
COc1cc(OC)c(Nc2c3c(nc4nc(-c5cccs5)nn24)CCCC3)cc1Cl	·	·	·	·	23.9µM	·
CCOc1ccc(CNC(=O)C2CCN(S(=O)(=O)N3CCCCC3)CC2)cc1	·	·	·	·	–	·
COc1ccc2c(c1)/C(=N/OC(=O)c1cccs1)CCC2	–	–	–	–	27µM	–
Cn1c(CNc2ccc(Cl)cc2)nc2ccccc21	–	7.08µM	4.61µM	?	6.75µM	4.47µM
CCn1c(C)nc2cc(C(=O)N/N=C/c3ccc(O)cc3)ccc21	–	–	–	–	15µM	–
Cc1cc(/C=C(\C#N)C(=O)Nc2ccccc2F)c(C)[nH]1	–	·	?	0.56µM	2.1µM	1.1µM
SMILES	Luc counter	SMN2 splice enh	ELG1 genotox	Rab9 promoter act	FLuc modulator	NPC1 prom act
COc1ccc(NC(=O)Cn2cc(C(=O)C3CCCCC3)c3ccccc32)cc1	·	–	·	·	–	·
O=C(Nc1cccc(C(=O)O)c1)Nc1cccc2ccccc12	·	·	–	3.55µM	2.13µM	2µM
CCCn1c(=O)[nH]c2nc(-c3ccc(S(=O)(=O)O)cc3)[nH]c2c1=O	–	·	·	·	·	·
CCc1nnc(NC(=O)c2cc(=O)c3cc(C)ccc3o2)s1	·	–	·	·	?	·
COc1cc(NC(=O)c2cc(C3CC3)nc3c2c(C)nn3-c2ccc(C)cc2)cc(OC)c1	·	·	·	·	–	·
COc1cccc(-c2nnc(-c3ccccc3[N+](=O)[O-])o2)c1	·	·	?	3.98µM	9.53µM	?
C=CCCCCCCC=C	·	–	·	·	·	·
CC(=O)Nc1cccc(NC(=O)c2cccc(OCc3ccccc3)c2)c1	·	·	–	–	27µM	–
COc1ccccc1N1CCN(c2nc3ccc(C)cc3n3nnnc23)CC1	·	·	·	·	–	·
O=C(Nc1nc2ccccc2[nH]1)C1CCCC1	?	11µM	?	1.3µM	15µM	1.6µM
